The sample as a whole holds a higher share of hits than the screen did.
RMI FANCM FP: disruptors of RMI1/RMI2 association with MM2 peptide – biochemical, fluorescence polarization, human, primary screen. RMI core complex with F-MM2 peptide; stronger effect = lower value. FP signal (polarization) at 33 µM. actives 0.58% (n = 70,000). AID 1159607, 2016; in the data active = FP signal below about 40
Large screens that a line does not name were inactive; ! = repeats disagree.

CCOC(=O)COc1ccc(-c2cc(-c3ccccc3)c3cc(Cl)ccc3n2)cc1	none
Cc1ccc(C(C)C)cc2c(C)ccc1-2	none
COc1cccc(CSc2nc(CC(=O)Nc3nnc(C)s3)cc(=O)[nH]2)c1	RMI FANCM FP 34
CC1CC(C)CN(S(=O)(=O)c2cc3c4c(c2)CCC(=O)N4CCC3)C1 (stereo not drawn)	none
CCN(CC)c1ccc(C=Nc2sc3c(c2C#N)CCCC3)c(O)c1	RMI FANCM FP 18
CCCC(=O)Nc1ccc(N2CCCC2=O)cc1	none
Fc1ccc(Cn2c3ccccc3c3nn4cnnc4nc32)cc1	RMI FANCM FP 28
CCOC(=O)c1ccc(N)cc1	none
CCNc1nc(SCc2ccc([N+](=O)[O-])cc2)nc2sc3c(c12)CCN(C)C3	RMI FANCM FP -31
COc1cccc(CSc2nc(CC(=O)Nc3ccc(C)c(C)c3)cc(=O)[nH]2)c1	none
Cc1c(Cl)cccc1NC(=O)C(=O)Nc1cc2c3c(c1)CCC(=O)N3CCC2	none
O=C(COc1ccc(S(=O)(=O)Nc2ccccc2)cc1Cl)c1ccccc1	none
Cc1ccc(C(=O)NCC(c2ccsc2)N2CCCC2)cc1C (stereo not drawn)	none
COC(=O)c1c(NC(=O)CC2S/C(=N\N=C/c3ccc([N+](=O)[O-])cc3)NC2=O)sc2c1CCCC2 (stereo not drawn)	RMI FANCM FP 14
CC1=C(Cl)C(O)=CC(=O)C12Oc1cc(O)c(Cl)c(C)c1C2=O (stereo not drawn)	RMI FANCM FP 11
CCOC(=O)c1c(N=Cc2ccc(N(CC)CC)cc2O)sc2c1CCCC2	none
c1c2c(cc3sc(N4CCN(c5nc6cc7c(cc6s5)OCCO7)CC4)nc13)OCCO2	none
CC(=O)N1CCc2c(sc(NC(=O)CS(=O)(=O)c3ccc(Cl)cc3)c2C(N)=O)C1	RMI FANCM FP 15
Cc1nn2c(N)csc2nc1=O	RMI FANCM FP 19
Cc1ccc(C)c(Cn2cc(SCC(=O)Nc3nccs3)c3ccccc32)c1	none
C#CCn1c(=NC(=O)C2CCCN2S(=O)(=O)c2ccc(Cl)s2)sc2cc(C(=O)OC)ccc21 (stereo not drawn)	none
O=C(CCS(=O)(=O)c1ccc(F)cc1)Nc1nnc(-c2cccnc2)o1	none
O=C(Nc1cccc(C(F)(F)F)c1)c1ccc([N+](=O)[O-])o1	none
O=C(Cn1nc(-c2ccccc2)c2sc(N3CCCC3)nc2c1=O)NCc1ccco1	none
CC(C)(C)C(=O)CSc1nnc(-c2ccc(C(C)(C)C)cc2)n1-c1ccc2c(c1)OCO2	none
COC(=O)/C(C#N)=C(\C#N)c1ccc(Br)o1	RMI FANCM FP 26
COc1ccc(-c2cc(-c3ccccc3)nc3sc(C(=O)NCC4CCCO4)c(N)c23)cc1 (stereo not drawn)	RMI FANCM FP 9
COc1ccc(C(=O)N/N=C\c2c(C)nn(-c3ccccc3)c2N2CCCCC2)cc1OC	none
O=C(/C=C/Nc1ccc(Br)cc1Cl)C(F)(F)F	none
NNC(=O)c1nn(-c2ccccc2)c(=O)c2c(N)scc12	RMI FANCM FP 24
O=C(CC1CSc2nc3[nH]ncc3c(=O)n21)Nc1ccc(Oc2ccccc2)cc1 (stereo not drawn)	none
Fc1ccc(-c2nc(=S)c3c([nH]2)Oc2ccc(Br)cc2C3)cc1	RMI FANCM FP 26
CC1C(=O)N2CCCc3cc(NC(=O)c4ccc(F)c(F)c4)cc1c32 (stereo not drawn)	none
COC(=O)c1ccc(Cn2c(-c3nnco3)cc3ccccc32)cc1	none
COc1ccc(-c2c(C#N)c(SCC(=O)Nc3nc(-c4ccccc4)ns3)nc3c2C(=O)CC(C)(C)C3)cc1	none
Cc1ccnc(NC(=O)NCCCSc2nc(C)cc(C)n2)n1	none
COC(=O)c1c(NC(=O)C(C)C)sc2c1CCN(Cc1ccccc1)C2	none
Cc1[nH]c2ccc(F)cc2c1CCNC(=S)Nc1ccc(I)cc1	none
CC1(C)SC2C(NC(=O)C(N)c3ccccc3)C(=O)N2C1C(=O)O (stereo not drawn)	none
COc1ccccc1C1CC(c2c(C)nc3ccc(Cl)cc3c2-c2ccccc2)=NN1C(=O)CCC(=O)O (stereo not drawn)	none
NS(=O)(=O)c1ccc(N=Cc2cc(Br)ccc2O)cc1	none
COc1ccc(Cn2cnc3c4ccccc4n(CC(=O)NCc4ccccc4)c3c2=O)cc1	none
Cc1ccsc1C1C2=C(CCCC2=O)Nc2c1c(=O)n(C)c(=O)n2C (stereo not drawn)	none
CCOC(=O)C(C)Sc1nnc(CNC(=O)c2ccc(OC)cc2)n1-c1cccc(Cl)c1C (stereo not drawn)	none
O=C(Nc1ccccc1)N1CCN(c2ccc3nnc(C4CC4)n3n2)CC1	none
CC1(C)CC(=O)c2c(nc3sc(C(=O)NCC4CCCO4)c(N)c3c2-c2ccccc2)C1 (stereo not drawn)	none
CCOC(=O)N1CCN(CC(O)COc2ccc(-c3ccccc3)cc2)CC1 (stereo not drawn)	none
COc1ccc(CC(=O)NCC(c2ccsc2)N2CCCC2)cc1 (stereo not drawn)	none
O=C(NC(=S)Nc1ccc(S(=O)(=O)Nc2nccs2)cc1)c1ccccc1[N+](=O)[O-]	none
O=C(Nc1ccc(S(=O)(=O)Nc2ncccn2)cc1)c1cnc2n(c1=O)CCS2	RMI FANCM FP 20
CC1CCc2c(sc(NC(=O)CCS(=O)(=O)c3ccc(F)cc3)c2C(N)=O)C1 (stereo not drawn)	none
COc1ccc(CC(=O)NCc2ccsc2)cc1	none
Cc1ccc(C2CC(c3cccs3)=NN2C(=O)CSc2nc(=O)n3ccc(C)cc3n2)cc1 (stereo not drawn)	none
Cn1c(SCc2ccc([N+](=O)[O-])cc2)nc2c(c1=O)SCC2	none
O=C(CSc1ncnc2ccccc12)NCc1ccccc1Cl	none
Cc1ccc(Cn2c(Sc3c([N+](=O)[O-])ncn3C)nc3c2c(=O)n(C)c(=O)n3C)cc1	none
CCOC(=O)CCC(=O)N1CCC(c2nnc(-c3ccco3)s2)CC1	none
S=c1[nH]nc2ccccn12	none
O=C(Nc1nc2c(Cl)ccc(Cl)c2s1)c1ccc(F)cc1	none
COc1cccc(Nc2cc(C)nc3c4c(C)cc(C)nc4nn23)c1	none
Cc1ccc(/C=c2\sc3nc(=O)c(C)nn3c2=O)o1	none
CC(C)Sc1ccc2nn(CC(=O)Nc3ccc(Br)cc3F)c(=O)n2n1	none
N#C/C(=C\Nc1ccc(S(=O)(=O)NC(N)=O)cc1)c1nc(-c2ccc(Cl)cc2)cs1	RMI FANCM FP 15
Cn1c2c(c(=O)n(C)c1=O)C(c1cccc(F)c1)C1=C(CC(C)(C)CC1=O)N2 (stereo not drawn)	RMI FANCM FP -8
COCCNC(=O)Cc1cn(Cc2ccc(F)cc2)c2ccccc12	none
COc1cccc(CSc2nc(CC(=O)NC3CC3)cc(=O)[nH]2)c1	none
CN(C)S(=O)(=O)c1ccc(C(=O)Nc2cccc(-c3ccc(=O)n(C)n3)c2)cc1	none
CCCc1cc(=O)[nH]c(-n2nc(C)cc2NC(=O)COc2ccc(Cl)cc2Cl)n1	none
O=C(NC(=O)N1CCN(c2ccc(F)cc2)CC1)c1ccccc1	none
O=S(=O)(Nc1ccccn1)c1ccc2c(c1)Cc1cc(S(=O)(=O)Nc3ccccn3)ccc1-2	none
CN(C)C(CNC(=O)C(=O)NCCC1=CCCCC1)c1ccsc1 (stereo not drawn)	none
CC(C(=O)c1ccc(-c2ccccc2F)cc1)N1CCN(c2ccc(C#N)cc2)CC1 (stereo not drawn)	RMI FANCM FP 25!
Cc1ccc(C)c(CC(=O)Nc2nnc(-c3ccno3)o2)c1	none
Cc1c(C)c2c(c(C)c1O)CCC(C)(CN1CCN(c3cc(N4CCCC4)nc(N4CCCC4)n3)CC1)O2 (stereo not drawn)	none
S=c1[nH]cc2ccccn12	RMI FANCM FP 18
Cc1ccccc1-c1noc(CSc2nc3ccsc3c(=O)n2-c2ccc(Cl)cc2)n1	none
CCc1cc(Cl)c(OC)c(C(=O)NC[C@@H]2CCCN2CC)c1O	none
CC1(C)CC2C1CCC1(C)OC1CCC2(C)O (stereo not drawn)	none

Screening results (PubChem)
